{"source": "paper PMC5540273", "about": "(PLoS ONE, 2017);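 further: KINOMEscan kinase panel screen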", "data": [{"tested_on": "WNK2", "details": "concentration: 1 μM, replicates: in singlicate; n = 1", "units": {"%Inh": "%"}, "values": [{"smiles": "Cc1ccc(C(=O)Nc2ccc(Nc3ccnc4cc(-c5nccs5)ccc34)cc2O)cc1.Cl", "note": "[GW494702]", "%Inh": 41}, {"smiles": "Cc1ccc(C)c(NC(=O)NC2CCN(c3ccnc(Nc4ccc(F)cc4)n3)C2)c1", "note": "(stereo not shown) [GSK1379720]", "%Inh": 0}, {"smiles": "COc1ccc(-c2coc3ccc(-c4nnc(SCc5ccc(OC)c(C(F)(F)F)c5)o4)cc23)cc1", "%Inh": 31}, {"smiles": "COc1cc(Nc2ncc3c(C)nc(-c4cc5ccccc5[nH]4)n3n2)cc(OC)c1OC", "note": "[GW869516]", "%Inh": 0}, {"smiles": "O=C(NC1CCN(c2ccnc(Nc3ccc(F)cc3)n2)C1)c1cc2ccccc2s1", "note": "(stereo not shown) [GSK1379716]", "%Inh": 22}, {"smiles": "Cn1cc(-c2ccc3c(c2)CCN3C(=O)Cc2cccc(Cl)c2)c2c(N)ncnc21", "note": "[GSK2606590]", "%Inh": 18}, {"smiles": "COC(=O)Nc1nc2ccc(Oc3ccc(NC(=O)Nc4cc(C(F)(F)F)ccc4F)cc3)cc2n1C.Cl", "note": "[GW692089]", "%Inh": 0}, {"smiles": "O=C(O)C(F)(F)F.O=C(O)C(F)(F)F.O=c1[nH]ccc2nc(N[C@@H]3CCCNC3)nc(Nc3ccc(S(=O)(=O)N4CCOCC4)cc3)c12", "note": "[GSK2177277]", "%Inh": 29}, {"smiles": "CCn1c(-c2nonc2N)nc2c(C#CC(C)(C)O)ncc(OCCCCN)c21.O=C(O)C(F)(F)F.O=C(O)C(F)(F)F", "note": "[GSK507274]", "%Inh": 0}]}, {"tested_on": "WNK3", "details": "concentration: 1 μM, replicates: in singlicate; n = 1", "units": {"%Inh": "%"}, "values": [{"smiles": "CN1CCN(Cc2cccc(-c3ccc4c(Nc5ccc(Oc6ccccc6)cc5)ccnc4c3)c2)CC1", "note": "[GW578342]", "%Inh": 31}, {"smiles": "O=C(Nc1ccccc1F)NC1CCN(c2ccnc(Nc3ccc(F)cc3)n2)CC1", "note": "[GSK1379800]", "%Inh": 37}, {"smiles": "Cl.c1ccc(-c2ccc3c(Nc4ccc5[nH]ncc5c4)ccnc3c2)nc1", "note": "[GW440137]", "%Inh": 19}, {"smiles": "CCn1c(-c2nonc2N)nc2c(C#CC(C)(C)O)nc(OC[C@H](N)c3ccccc3)cc21", "note": "[GSK943949]", "%Inh": 0}, {"smiles": "O=C(Nc1cccc(-c2nn3ccccc3c2-c2ccnc(Nc3cccc(C(F)(F)F)c3)n2)c1)c1c(F)cccc1F", "note": "[GSK292658]", "%Inh": 0}, {"smiles": "Cn1cc(-c2ccc3c(c2)CCN3C(=O)Cc2cccc(F)c2)c2c(N)ncnc21", "note": "[GSK2603358]", "%Inh": 48}, {"smiles": "COc1cc(Nc2nccc(N3CCC(NC(=O)c4cc5ccccc5s4)C3)n2)cc(OC)c1OC", "note": "(stereo not shown) [GSK1379760]", "%Inh": 30}, {"smiles": "COCCOCCOc1cc2ncc3c4ccc(C#N)cc4[nH]c3c2cc1OC", "%Inh": 0}, {"smiles": "Cl.Cl.NCC(NC(=O)c1cc(-c2ccccc2)c(-c2ccnc3[nH]ccc23)s1)c1ccccc1", "note": "(stereo not shown) [GSK1321561]", "%Inh": 3}, {"smiles": "COc1cc(Nc2nccc(-c3c(-c4cccc(NC(=O)c5c(F)cccc5F)c4)nn4ncccc34)n2)cc(OC)c1OC", "note": "[GSK327238]", "%Inh": 0}, {"smiles": "CN(C)S(=O)(=O)c1cc(-c2ccc3nccc(-c4cccc(S(N)(=O)=O)c4)c3c2)cnc1N", "note": "[GSK1669921]", "%Inh": 0}, {"smiles": "Cl.Cl.NCC(NCc1ccc(-c2ccnc3[nH]ccc23)s1)c1ccccc1", "note": "(stereo not shown) [GSK1321565]", "%Inh": 26}, {"smiles": "Cc1ccc(S(=O)(=O)Nc2ccc(Nc3nccc(Nc4cccc5[nH]ncc45)n3)cc2)cc1", "note": "[GSK581271]", "%Inh": 26}, {"smiles": "CC(=O)Nc1nc2cnc(Nc3cc(NC(=O)c4cccc(C5(C#N)CC5)c4Cl)ccc3C)nc2s1", "%Inh": 0}, {"smiles": "CNC(=O)c1ccccc1Nc1nc(Nc2ccc(N3CCOCC3)cc2)ncc1Cl.Cl", "note": "[GSK1576028]", "%Inh": 39}, {"smiles": "Cc1ccc(C(=O)N2CC[C@@H](O)C2)cc1-n1c(C)cc(OCc2ccc(F)cc2F)c(Br)c1=O", "%Inh": 0}, {"smiles": "COc1ccc(Nc2nccc(N3CCC(NC(=O)Nc4cccc(OC)c4)C3)n2)cc1", "note": "(stereo not shown) [GSK1379742]", "%Inh": 19}, {"smiles": "Cl.Cl.NCC(C(=O)Nc1cc(Br)c(-c2ccnc3[nH]ccc23)s1)c1ccccc1", "note": "(stereo not shown) [GSK1269851]", "%Inh": 25}, {"smiles": "Oc1cc(Nc2ccnc3cc(I)ccc23)ccc1F", "note": "[GW552771]", "%Inh": 34}, {"smiles": "COc1ccc(Nc2nccc(NCCNC(=O)c3cc4ccccc4s3)n2)cc1", "note": "[GSK1379896]", "%Inh": 10}, {"smiles": "CCS(=O)(=O)c1ccc(OC)c(Nc2nccc(-c3c(-c4cccc(NC(=O)c5c(F)cccc5F)c4)nn4ncccc34)n2)c1", "note": "[GSK326180]", "%Inh": 18}, {"smiles": "COc1cccc(C(=O)Nc2cccc(Oc3ccc4nc(NC(=O)C5CC5)cn4n3)c2)c1", "%Inh": 0}, {"smiles": "CN(C)Cc1ccc(-c2ccc3c(Nc4ccc(Oc5ccccn5)cc4)ccnc3c2)o1", "note": "[GW567148]", "%Inh": 46}, {"smiles": "Clc1ccc(-c2nn3ncccc3c2-c2ccnc(Nc3ccc4c(c3)OCCO4)n2)cc1", "note": "[GW829116]", "%Inh": 0}, {"smiles": "Cl.c1ccc(-c2ccc3c(Nc4ccc5[nH]ccc5c4)ccnc3c2)nc1", "note": "[GW440138]", "%Inh": 35}, {"smiles": "Fc1ccc(-c2ncn(C3CCNCC3)c2-c2ccnc(Oc3ccc(-c4ccccc4)cc3)n2)cc1", "note": "[SB-245391]", "%Inh": 32}, {"smiles": "O=C(Nc1cccc(Oc2ccc3nc(NC(=O)C4CC4)cn3n2)c1)c1ccccc1C(F)(F)F", "%Inh": 0}, {"smiles": "COc1cccc(C2=C(Nc3ccc(Cl)c(C(=O)O)c3)C(=O)NC2=O)c1", "note": "[SB-390769]", "%Inh": 100}, {"smiles": "Cc1ccc(C(=O)Nc2ccc(Nc3ccnc4cc(-c5nccs5)ccc34)cc2O)cc1.Cl", "note": "[GW494702]", "%Inh": 38}, {"smiles": "Cc1ccc(C)c(NC(=O)NC2CCN(c3ccnc(Nc4ccc(F)cc4)n3)C2)c1", "note": "(stereo not shown) [GSK1379720]", "%Inh": 43}, {"smiles": "COc1ccc(-c2coc3ccc(-c4nnc(SCc5ccc(OC)c(C(F)(F)F)c5)o4)cc23)cc1", "%Inh": 0}, {"smiles": "COc1cc(Nc2ncc3c(C)nc(-c4cc5ccccc5[nH]4)n3n2)cc(OC)c1OC", "note": "[GW869516]", "%Inh": 0}, {"smiles": "O=C(NC1CCN(c2ccnc(Nc3ccc(F)cc3)n2)C1)c1cc2ccccc2s1", "note": "(stereo not shown) [GSK1379716]", "%Inh": 33}, {"smiles": "Cn1cc(-c2ccc3c(c2)CCN3C(=O)Cc2cccc(Cl)c2)c2c(N)ncnc21", "note": "[GSK2606590]", "%Inh": 25}, {"smiles": "COC(=O)Nc1nc2ccc(Oc3ccc(NC(=O)Nc4cc(C(F)(F)F)ccc4F)cc3)cc2n1C.Cl", "note": "[GW692089]", "%Inh": 46}, {"smiles": "O=C(O)C(F)(F)F.O=C(O)C(F)(F)F.O=c1[nH]ccc2nc(N[C@@H]3CCCNC3)nc(Nc3ccc(S(=O)(=O)N4CCOCC4)cc3)c12", "note": "[GSK2177277]", "%Inh": 13}, {"smiles": "CCn1c(-c2nonc2N)nc2c(C#CC(C)(C)O)ncc(OCCCCN)c21.O=C(O)C(F)(F)F.O=C(O)C(F)(F)F", "note": "[GSK507274]", "%Inh": 21}]}]}
